# Source: PubChem (several laboratories)
# Compounds with a hit are over-represented: about 1.7% of the library has one in this group of screens.
# PfHsp40 yeast – rescue of yeast from PfHsp40 toxicity, primary screen, S. cerevisiae, ATP luminescence; S. cerevisiae expressing PfHsp40, growth rescue; growth rescue, % at 12.5 µM; 340,000 compounds, 0.68% hits; in the data active means growth rescue above about 28%, passing the limit was not always enough;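 further: yeast W303a lacking pdr1 and pdr3 grown in galactose medium; growth measured after three days at 30 °C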
# Sa ugtP lethal – growth inhibition of ugtP-null S. aureus, primary screen, RN4220 ugtP deletion, OD600 | 16 h | 330,000 compounds, 0.54% hits | growth inhibition, % (concentration not given with the values); in the data active means growth inhibition above about 68%
# Sa RN4220 lethal – growth inhibition of S. aureus RN4220, primary screen, OD600; AID 1259311, 2017; inhibition, % (test concentration not listed); 16 h; 330,000 compounds, 0.33% hits; in the data active means inhibition above about 85%
# Mtb hypoxia rep – PubChem AID 1159583; M. tuberculosis hypoxia-regulated fluorescent reporter, fluorescence; fluorescence inhibition, % (test concentration not listed); 300,000 compounds, 0.1% hits; in the data active means fluorescence inhibition mostly above about 23%, no sharp cut-off; inactive means mostly below about 17%
# CCHF vOTU inh – CCHFV vOTU protease inhibitors, primary screen, biochemical, Pep-AMC substrate, fluorescence | Crimean-Congo hemorrhagic fever virus L polyprotein viral ovarian tumor (vOTU) protease … | inhibition, % at 11.5 µM | 370,000 compounds, 0.55% hits; in the data active means inhibition above about 30%
# Vc quorum ag – inducers of Vibrio cholerae quorum light production without autoinducers, primary screen, BH1578 luxS cqsA deficient, single point | AID 588436, 2011 | 350,000 compounds, 0.16% hits | activation, % at 18.7 µM | V. cholerae BH1578 lux reporter, luminescence, 6 h; in the data active means activation mostly above about 9.7%, no sharp cut-off
# Numbers stand for hits; n = inactive; x = no result given.
SMILES,PfHsp40 yeast,Sa ugtP lethal,Sa RN4220 lethal,Mtb hypoxia rep,CCHF vOTU inh,Vc quorum ag
CCc1ccccc1OCC(=O)Nc1nc(-c2cccnc2)cs1,237.5,n,n,n,n,n
CCn1c(O)c(/C=C/C=C/C=Nc2ccccc2)sc1=S,n,n,n,n,n,n
CC/C(=N\NC(=O)CNC(=O)/C=C/c1ccco1)c1ccccc1,n,x,x,x,n,17
Cc1ccc(S(=O)(=O)Nc2nc3ccc(N)cc3s2)cc1,n,84.1,n,n,n,n
CC1(C)CCC[C@]2(C)[C@H]3CC(=O)O[C@]3(C)CC[C@@H]12,n,n,n,n,n,n
COCCNC(=S)NN=Cc1c(C)[nH]c2ccccc12,x,n,n,n,x,x
CCOc1ccc(C=Nn2c(SC)nnc(C(C)(C)C)c2=O)cc1,x,n,n,x,x,x
CCOC(=O)[C@]12CCCC=C1N(Cc1ccc(Cl)cc1Cl)C(=O)[C@H](CC(=O)NCc1ccc(C)o1)C2,x,x,x,x,n,x
COC(=O)c1ccc(CNCC(=O)Nc2ccc(C(=O)OC)cc2)cc1,n,n,n,n,n,n
CC(=O)N1c2ccccc2Oc2cc3ccccc3cc21,n,n,n,n,n,n
O=C(NN=Cc1cccc(F)c1)c1c(O)c2ccccc2[nH]c1=O,x,100.1,99.4,n,x,x
CCC(=O)N(CCCN(C)C)c1nc(-c2cc(OC)ccc2OC)cs1,n,n,n,n,n,n
Cc1cccc(S(=O)(=O)Nc2cccc(-c3cn4ccsc4n3)c2)c1,n,85,n,n,n,n
COc1ccc(NC(=O)CON=CC(=O)Nc2ccccc2C)c([N+](=O)[O-])c1,x,n,n,n,x,x
O=C(COC(=O)c1ccc(Br)o1)Nc1ncc(Cl)cc1Cl,n,n,n,n,n,n
CC=C(C)C(=O)Nc1cccc(C2=NOC3(C2)CC(C(N)=O)N(C(=O)c2cc([N+](=O)[O-])cc([N+](=O)[O-])c2)C3)c1 (stereo not given),x,n,n,x,x,x
O=C(COc1c(Br)cc(Br)cc1Br)NN=Cc1ccco1,x,n,n,n,x,x
O=C(O)CCCc1ccc2c(c1)CCc1ccccc1-2,185,x,x,x,n,n
Cc1ccc(C(C)NC(=S)NC2CCCCC2)cc1C (stereo not given),n,x,x,x,n,n
CSc1nc2ccc(Cl)cc2[nH]1,n,n,n,n,n,n
Clc1ccc2c(c1)c1ccccc1n2CN1CCOCC1,31,n,n,x,n,x
Cc1ccc(-c2nn(-c3ccccc3)cc2CO)cc1,n,n,n,n,n,n
COc1ccc(O)c(/C=N/NC(=O)c2ccc(CSc3nc(C)cc(C)n3)cc2)c1,52,x,x,x,n,n
O=C(OCC#CCSc1nnc(-c2cccc3ccccc23)o1)c1ccc(Cl)cc1,n,n,n,x,n,n
O=C(CN1CCN(c2ccccn2)CC1)Nc1ccccc1,26.1,n,n,x,n,n
SMILES,PfHsp40 yeast,Sa ugtP lethal,Sa RN4220 lethal,Mtb hypoxia rep,CCHF vOTU inh,Vc quorum ag
CN1/C(=C\C(=O)Nc2ccc(F)cc2)C(C)(C)c2ccccc21,n,n,n,n,n,n
Cn1nc(C(F)(F)F)c(/C=N/OC(=O)c2ccccc2Cl)c1SCc1ccc(Cl)cc1,51.6,x,x,x,n,n
COC(=O)c1cc(=O)n2c(-c3ccccc3)csc2n1,n,n,n,x,n,x
COc1ccccc1C=NNC(=O)c1ccc(COc2ccc(C)c(C)c2)o1,x,n,n,n,x,x
Cc1cc(OCCn2cc(/C(N)=N/O)c3ccccc32)ccc1Cl,n,93.1,n,n,n,n
COc1ccc(N(CC(=O)NN=Cc2ccc(N(C)C)cc2)S(=O)(=O)c2ccccc2)cc1,x,n,n,n,x,x
CC(NC(=O)COC(=O)c1ccc(N2CCCC2=O)cc1)c1ccc(F)cc1 (stereo not given),n,n,n,33,n,n
Cc1ccc(NC(=S)c2nc3ccccc3[nH]2)c(C)c1,331.1,n,n,n,n,n
C=CC[C@@H](CC(=O)N[C@@H](CO)Cc1ccccc1)C(=O)N[C@H](COC(=O)[C@@H](CC=C)Cc1ccc(F)cc1)Cc1c[nH]c2ccccc12,n,x,x,x,n,n
CCCCN(C)S(=O)(=O)c1cc2c(cc1Br)CCN2C(=O)C1CC1,123,n,n,n,n,n
Cc1ccc2cc(CN(Cc3cccs3)Cc3nnnn3CC3CCCO3)c(=O)[nH]c2c1C (stereo not given),73.0,n,n,n,n,n
